Sampled rows, rich in hits. Any-hit rate of the full collection: about 0.5%.
E coli growth-1 – blocks Escherichia coli growth. OD600, 23 h; hits give low values. OD600 absorbance (no concentration beside the values). 0.21% of 330,000 active;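 active = OD600 absorbance below the run mean of sample wells minus 3.6 SD, in any replicate, cut at about 0.56 in these data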
phage Ecoli inh – E. coli growth loss with phage present | growth absorbance | inhibition, % at 11.9 µM | 0.26% of 360,000 active | AID 651602; in the data active = inhibition above about 11%
Tat export inh – inhibitors of E. coli Tat protein transport; E. coli MC4100 TorA-mCherry Tat export, fluorescence; inhibition, % at 10 µM; 0.036% of 340,000 active; AID 488895;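 active = mean replicate inhibition at least 50% and at least half of replicates individually reaching 50%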;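 also: exported cargo escapes ClpAP degradation while cytoplasmic cargo is degraded and loses fluorescence; 0% = median of neutral control wells and 100% = median of NaSCN control wells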
AddAB inh – less growth of phage-infected E. coli with AddAB; 0.29% of 330,000 active; E. coli expressing H. pylori AddAB, absorbance growth; AID 435030; inhibition, % at 11.9 µM; in the data active = inhibition above about 12%;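 also: 0% = vehicle wells of infected cells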
E coli growth-2 – reduces bacterial viability in AddAB counter-screen. E. coli V3065 growth, OD600 absorbance, 18 h. inhibition, % at 11.9 µM. 0.27% of 330,000 active;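 active = inhibition above the campaign's mean inhibition across all tested compounds plus 3 SD, cut at about 9.9% in these data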;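 also: uninfected addAB+ strain grown without phage in ampicillin broth; 0% = DMSO wells and 100% = ciprofloxacin 0.95 µg/ml wells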
* hit, by the source's call.

Screening NC(=NOC(=O)c1ccc(Cl)cc1)c1ncc([N+](=O)[O-])s1 returned E coli growth-1 0.46*.
CCCCCCOC(=O)C[N+](C)(C)CCOC1CC2CCC1(C)C2(C)C (stereo not drawn) was read as E coli growth-1 0.68, phage Ecoli inh 1, Tat export inh 0, AddAB inh 1 and E coli growth-2 4.
`CC(=O)OCC1=C(C(=O)OC(C)(C)C)N2C(=O)[C@@H](NC(=O)Cc3ccccc3)[C@H]2SC1` gave E coli growth-1 0.72, phage Ecoli inh 1 and Tat export inh -5.
O=C1C=C(Nc2ccccc2O)c2ccccc2C1=O was read as E coli growth-1 0.48*, phage Ecoli inh 2, Tat export inh -4, AddAB inh 3 and E coli growth-2 -5.
COc1ccc(-c2nnc(NC(=O)c3ccc4c(c3)OCCO4)o2)cc1 was read as E coli growth-1 0.7, phage Ecoli inh -1, Tat export inh -8, AddAB inh 1 and E coli growth-2 -4.
For CCn1cc(C(=O)O)c(=O)c2cc(OC)ccc21 the results were E coli growth-1 0.53*, phage Ecoli inh -1, Tat export inh -1, AddAB inh 10 and E coli growth-2 3.
For O=[N+]([O-])c1ccc(-c2cccnc2)cc1 the results were E coli growth-1 0.53*, phage Ecoli inh 4 and Tat export inh -8.
`O=C(CC(=O)Nc1ccc(Cl)c(Cl)c1)NN=Cc1ccc(O)cc1` gave E coli growth-1 0.66.
Screening Cc1cc(C)c(S(=O)(=O)/N=C2/C=C(Sc3ncn[nH]3)C(=O)c3ccccc32)cc1C returned phage Ecoli inh 11*, Tat export inh -9, AddAB inh 5 and E coli growth-2 4.
`COc1ccc(S(=O)(=O)N(Cc2ccc(OC)c(OC)c2)Cc2ccco2)cc1` gave E coli growth-1 0.77, phage Ecoli inh 3, Tat export inh -1, AddAB inh 2 and E coli growth-2 1.
For CN(C)CCn1nnnc1SCC1=C(C(=O)O)N2C(=O)C(NC(=O)Cc3csc(N)n3)C2SC1 (stereo not drawn) the results were E coli growth-1 0.061*.
Screening N#CCc1ccc(NC(=O)/C=C/c2ccc([N+](=O)[O-])o2)cc1 returned E coli growth-1 0.41* and Tat export inh 3.
For CCCCCCCCCCCCCCCC[n+]1ccccc1 the results were E coli growth-1 0.057*, phage Ecoli inh 1 and Tat export inh 48.
`COc1c(N2CC3CCCNC3C2)c(F)cc2c(=O)c(C(=O)O)cn(C3CC3)c12` (stereo not drawn) gave E coli growth-1 0.058*.
Screening COC(=O)c1ccc(CSc2nnnn2C)o1 returned E coli growth-1 0.73, phage Ecoli inh 1, Tat export inh 0, AddAB inh 2 and E coli growth-2 -3.
Screening Cc1cccc(NC(=O)NC(C)C(=O)O)c1 (stereo not drawn) returned E coli growth-1 0.67.
`Cc1ccc(C(=O)N/C(=C\c2ccc(-c3ccc(Br)cc3)o2)C(=O)NCCCN(C)C)cc1` gave E coli growth-1 0.5*, phage Ecoli inh 3, Tat export inh 8, AddAB inh 0 and E coli growth-2 -2.
`CC(C)OCC(O)CCc1n[nH]c(=S)n1-c1ccccc1` (stereo not drawn) gave E coli growth-1 0.65, phage Ecoli inh 2, Tat export inh -6, AddAB inh 1 and E coli growth-2 0.
`CCOC(=O)c1c(-c2ccc(-c3ccccc3)cc2)csc1NC(=O)CNCCN(C)C` gave E coli growth-1 0.41*, phage Ecoli inh -3, Tat export inh 13, AddAB inh -6 and E coli growth-2 -3.
For COC(=O)NN=Cc1ccc([N+](=O)[O-])o1 the results were E coli growth-1 0.051*.
COc1ccc(C(=O)N2CCOC2CNC(=O)C(=O)NCc2ccc3c(c2)OCO3)cc1 (stereo not drawn) was read as E coli growth-1 0.51*, phage Ecoli inh 1, Tat export inh 4, AddAB inh 0 and E coli growth-2 0.
Screening Cc1nnc(SCC2=C(C(=O)O)N3C(=O)C(NC(=O)c4cccc(F)c4F)C3SC2)s1 (stereo not drawn) returned E coli growth-1 0.7, phage Ecoli inh 3, Tat export inh -2, AddAB inh 0 and E coli growth-2 0.
Cc1ccc(C=Nn2cnc3sc4c(c3c2=O)CCCC4)o1 was read as E coli growth-1 0.66.
`COc1nccnc1NS(=O)(=O)c1ccc(N=Cc2c(C)[nH]n(-c3ccc(Cl)cc3)c2=O)cc1` gave E coli growth-1 0.68, phage Ecoli inh 6, AddAB inh 3 and E coli growth-2 5.
`O=c1c2c(-c3cccs3)csc2ncn1N=Cc1ccccn1` gave E coli growth-1 0.68.
For O=C(NCCCn1ccnc1)c1ccc(Cl)c(Cl)c1 the results were E coli growth-1 0.6, phage Ecoli inh 1, Tat export inh 3, AddAB inh 1 and E coli growth-2 1.
Screening NCCCCC(C(=O)N1CCNCC1)n1cc(C(N)CC(N)=O)nn1 (stereo not drawn) returned E coli growth-1 0.73.

Compound activity (PubChem BioAssay)
